Bioassay records as filed in PubChem BioAssay.
RE007 growth inh: qHTS Assay for Inhibitors of the HIV-1 protein Vpr; 360,000 compounds, 0.21% hits; AID 651644, 2012; Potency, µM (titrated, usually from 92.2 µM), for inactives: top-dose activity change, negative = less growth, hits mostly inhibitors; S. pombe RE007 Vpr strain, BacTiter-Glo ATP luminescence, 24 h; active = well fitted falling curve with a large enough effect; inconclusive = small, poorly fitted or top-dose-only effect; inactive = no such curve, though single readings can be large or run the other way; also: % is scaled to controls: 0 for no effect and ±100 for the full control effect; nearly all actives have a fitted effect of over 50% in size
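Fission yeast strain RE007, carrying one chromosomally integrated HIV-1 vpr copy, was seeded at OD 0.01 in PMG+AL medium with 23 nL pinned compound. After 24 h at 30 °C and 99% humidity, viability was read by BacTiter-Glo luminescence.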
LmPK inhibitor: qHTS Assay for Inhibitors of Leishmania Mexicana Pyruvate Kinase (LmPK). purified LmPK, Kinase-Glo ATP luminescence, 1 h. Q27686. 290,000 compounds, 0.37% hits. Potency, µM (highest dose often 57.5 µM), for inactives: at the top dose activity change, negative = inhibition, hits mostly inhibitors; also: % is scaled to controls: 0 for no effect and ±100 for the full control effect
Target sequence (Q27686 whole entry, looked up): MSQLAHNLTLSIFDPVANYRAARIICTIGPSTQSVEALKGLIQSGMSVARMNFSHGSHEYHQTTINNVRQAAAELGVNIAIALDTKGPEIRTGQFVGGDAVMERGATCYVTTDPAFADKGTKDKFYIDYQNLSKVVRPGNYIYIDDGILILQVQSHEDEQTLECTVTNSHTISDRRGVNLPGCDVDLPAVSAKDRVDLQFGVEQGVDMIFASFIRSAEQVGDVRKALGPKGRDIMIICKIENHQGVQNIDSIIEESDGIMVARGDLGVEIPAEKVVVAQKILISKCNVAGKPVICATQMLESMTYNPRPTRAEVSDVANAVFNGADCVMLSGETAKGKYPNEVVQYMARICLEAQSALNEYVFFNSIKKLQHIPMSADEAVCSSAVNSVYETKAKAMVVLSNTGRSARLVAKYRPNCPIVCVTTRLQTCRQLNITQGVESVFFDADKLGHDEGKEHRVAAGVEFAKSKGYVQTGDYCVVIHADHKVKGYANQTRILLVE
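Pyruvate kinase activity monitored as ATP production (luciferase luminescence). Conditions: 0.1 nM enzyme, 0.5 mM PEP, 0.1 mM ADP, 1 h, RT; normalized against uninhibited and no-enzyme wells.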
Giardia FBPA inh-1: qHTS Assay for Inhibitors of Fructose-1,6-bisphosphate Aldolase from Giardia Lamblia; purified Giardia FBPA; 290,000 compounds, 0.71% hits; Potency, µM (top dose mostly 59.6 µM), for the others: at the highest dose activity, negative = inhibition, hits mostly inhibitors; also: % is scaled to controls: 0 for no effect and ±100 for the full control effect; nearly all actives have a fitted effect of over 55% in size
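Giardia FBPA (40 nM reagent) was preincubated 10 min at RT with compound (up to 57.5 uM final), then substrate plus GAPDH/TPI/NAD/arsenate coupling system with diaphorase/resazurin was added; resorufin fluorescence (525/598 nm) was read after 20 min.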
Sm TGR inh: qHTS Assay for the Inhibitors of Schistosoma Mansoni Peroxiredoxins; purified TGR, DTNB reduction, TNB absorbance 405 nm; Potency, µM (highest dose often 114 µM), without a hit: at the highest dose activity change, negative = inhibition, actives largely listed as inhibitors; 360,000 compounds, 3% hits; AID 485364, 2010; also: % is scaled to controls: 0 for no effect and ±100 for the full control effect; nearly all actives have a fitted effect of over 60% in size
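TGR 20 nM + NADPH 100 uM (dispensed conc.), cpd preinc 15 min RT; start with NADPH (500 uM addition) then DTNB (15 mM addition). Kinetic TNB absorbance, 405 nm filter. Four-parameter Hill fit across titration.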
NS1 inh: qHTS Assay for Inhibitors of Influenza NS1 Protein Function; Potency, µM (top dose mostly 46.1 µM), without a hit: top-dose activity, positive = more growth; 270,000 compounds, 0.4% hits; calls by dose curve; also: actives are rising curves; nearly all actives have a fitted effect of over 50% in size
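Compounds were scored for reversing the slow growth caused by influenza A NS1 in S. cerevisiae, measured by optical density at 600 nm. Assay medium contained 2% galactose at pH 6.0; NS1-free yeast of the same strain were the positive control.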
Tb PYK inh: qHTS of Trypanosoma Brucei Inhibitors | pyruvate kinase (Trypanosoma brucei), Q57TT1 | TbPYK enzyme, Kinase-Glo Plus ATP luminescence, 45 min | Potency, µM (titrated, usually from 76.8 µM), inactives show top-dose activity, negative = inhibition, usual class: inhibitors | 410,000 compounds, 0.12% hits | AID 624173, 2012; also: % is scaled to controls: 0 for no effect and ±100 for the full control effect; nearly all actives have a fitted effect of over 50% in size
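Assay buffer: 50 mM TEA pH 7.2, 100 mM KCl, 10 mM MgCl2, 0.05% BSA, 0.01% Tween-20. Pyruvate kinase from T. brucei plus substrate met compound, then ADP (130 uM final). Luminescence was read post 45 min RT.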
Giardia growth: qHTS Assay for Inhibitors of Fructose-1,6-bisphosphate Aldolase from Giardia Lamblia: Giardia lamblia growth inhibition. shares compounds with Giardia FBPA inh-1. Giardia lamblia trophozoite growth inhibition. Potency, µM (highest dose often 57.5 µM), for the others: top-dose activity change, negative = inhibition, actives largely listed as inhibitors. 1,500 compounds, 5% hits;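 also: trophozoites exposed to compound for 48 h at 37 °C; % is scaled to controls: 0 for no effect and ±100 for the full control effect; nearly all actives have a fitted effect of over 70% in size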
Mammal cell tox: qHTS Assay for Inhibitors of Fructose-1,6-bisphosphate Aldolase from Giardia Lamblia: Mammalian cellular toxicity; shares compounds with Giardia FBPA inh-1; mammalian cell viability counter-screen, qHTS; Potency, µM (top dose mostly 57.5 µM), for the others: at the highest dose viability change, negative = toxicity, hits mostly inhibitors; 1,500 compounds, 4% hits;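 also: Chinese hamster ovary cells used as mammalian cytotoxicity surrogate; viability measured as cellular ATP by luminescence; compound exposure lasted 48 h before reading; % is scaled to controls: 0 for no effect and ±100 for the full control effect; nearly all actives have a fitted effect of over 60% in size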
Giardia FBPA inh-2: qHTS Assay for Inhibitors of Fructose-1,6-bisphosphate Aldolase from Giardia Lamblia: Primary screen confirmation | shares compounds with Giardia FBPA inh-1 | purified Giardia aldolase enzyme activity, qHTS | Potency, µM (top dose mostly 57.5 µM), without a hit: at the highest dose activity change, negative = inhibition, usual class: inhibitors | 1,500 compounds, 5% hits | AID 2787, 2010; also: % is scaled to controls: 0 for no effect and ±100 for the full control effect; nearly all actives have a fitted effect of over 45% in size
Rabbit aldolase: qHTS Assay for Inhibitors of Fructose-1,6-bisphosphate Aldolase from Giardia Lamblia: Rabbit FBPA Selectivity. shares compounds with Giardia FBPA inh-1. Rabbit muscle FBPA enzyme inhibition, selectivity counter-screen. 1,500 compounds, 4% hits. AID 2794, 2010. Potency, µM (titrated, usually from 57.5 µM), for inactives: at the highest dose activity, negative = inhibition, most hits filed as inhibitors; also: % is scaled to controls: 0 for no effect and ±100 for the full control effect; nearly all actives have a fitted effect of over 60% in size
GAPDH coupling: qHTS Assay for Inhibitors of Fructose-1,6-bisphosphate Aldolase from Giardia Lamblia: Coupling assay counterscreen confirmation. shares compounds with Giardia FBPA inh-1. Potency, µM (highest dose often 57.5 µM), inactives show at the highest dose activity change, negative = inhibition, most hits filed as inhibitors. AID 2795, 2010. GAPDH coupling enzyme counterscreen, biochemical, qHTS. 1,500 compounds, 6% hits; also: % is scaled to controls: 0 for no effect and ±100 for the full control effect; nearly all actives have a fitted effect of over 55% in size
* marks the source's active call; other numbers are inactive results; [ ] = dose if it differs, or a comment. Most compounds without a hit are left out; they make up all but 3.5% or so of the library. Unless noted, calls follow the shape of the dose curve; as a rule, active = well fitted curve in the direction sought with a large enough effect; inconclusive = small, poorly fitted or top-dose-only effect, or another doubt; inactive = no such curve, though single readings can be large; an effect the other way counts as inactive or inconclusive. Potency is read from the fitted curve at half-maximal effect.

Cc1nc(NC(=O)CN2CCCCC2)sc1C(=O)N(C)C was read as RE007 growth inh 3%, LmPK inhibitor -5%, Giardia FBPA inh-1 3.2µM*, Sm TGR inh 10%, NS1 inh 16%, Tb PYK inh 1%, Giardia growth -7%[38.3 µM], Mammal cell tox 4%, Giardia FBPA inh-2 -9%, Rabbit aldolase 8% and GAPDH coupling -5%.
Cc1cccc(N2C(=O)CC(N3CCN(c4ccccc4)CC3)C2=O)c1 (stereo not drawn) was read as RE007 growth inh -7%, LmPK inhibitor 12%, Giardia FBPA inh-1 1%, Sm TGR inh -28%, NS1 inh 11% and Tb PYK inh -7%.
For O=C(CN1CCOCC1)Nc1c2c(nc3ccccc13)N(Cc1ccccc1)CC2 the results were RE007 growth inh -19%, LmPK inhibitor -16%, Giardia FBPA inh-1 16µM*, Sm TGR inh -22%, NS1 inh -5%, Tb PYK inh 5%, Giardia growth inconclusive, Mammal cell tox -3%, Giardia FBPA inh-2 -7%, Rabbit aldolase -3% and GAPDH coupling -5%.
`Cc1nnc(N/N=C/c2ccc(-c3ccc(Br)cc3)o2)n1N` gave RE007 growth inh -30%, LmPK inhibitor 2%, Giardia FBPA inh-1 16µM*, Sm TGR inh 5%, Tb PYK inh -1%, Giardia growth -3%, Mammal cell tox 5%, Giardia FBPA inh-2 inconclusive, Rabbit aldolase inconclusive and GAPDH coupling -21%.
For O=c1cc(-c2ccc(O)cc2)oc2c(O)c(O)c(O)c(O)c12 the results were RE007 growth inh 5%, LmPK inhibitor -16%, Giardia FBPA inh-1 6.3µM*, Sm TGR inh 4µM*, NS1 inh 3%, Tb PYK inh -28%, Giardia growth -8%[38.3 µM], Mammal cell tox -10%, Giardia FBPA inh-2 21µM*, Rabbit aldolase 18µM* and GAPDH coupling inconclusive.
`S=c1nc[nH]c2c1ncn2C1CCCO1` (stereo not drawn) gave RE007 growth inh -3%, LmPK inhibitor 4%, Giardia FBPA inh-1 2.5µM*, Sm TGR inh 3%, NS1 inh 1%, Tb PYK inh -23%, Giardia growth 17%[38.3 µM], Mammal cell tox 32µM*, Giardia FBPA inh-2 -4%, Rabbit aldolase -5% and GAPDH coupling -5%.
